The panel holds about 79,000 compounds, 15% with a hit somewhere; the sample as a whole holds those more often. A number with no mark means an inactive call. Active and inactive are the calls of the source. Rule as the data show it: active = growth inhibition above about 70%; inactive = the rest.

A short description of assay [1]: NCI Yeast Anticancer Drug Screen. Data for the rad50 strain (AID 155).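 Also: 0% = growth of vehicle-only cultures of the same strain.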 As to conditions: S. cerevisiae rad50 strain growth inhibition, hits give high values. The gist of the method: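 Relative growth inhibition (compound vs vehicle) was measured in yeast with a defined repair-gene alteration.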
Assay [2] in a line: NCI Yeast Anticancer Drug Screen. Data for the mec2-1 strain (AID 157). As to conditions: S. cerevisiae mec2-1 strain, hits give high values. The gist of the method:
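Each compound was tested on mec2-1 yeast, a strain altered in DNA damage repair or cell cycle control. Growth inhibition is reported relative to vehicle.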

Assay [3] is described as follows: NCI Yeast Anticancer Drug Screen. Data for the sgs1 mgt1 strain (AID 161).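 Also: 0% = growth of cultures given vehicle only.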 As to conditions: S. cerevisiae sgs1 mgt1 strain, hits give high values. The gist of the method:
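Inhibition of yeast growth, normalised to vehicle-treated controls, is reported for a strain bearing genetic alterations in DNA damage repair.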

Assay [4] can be described thus: NCI Yeast Anticancer Drug Screen. Data for the cln2 rad14 strain (AID 165).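 Also: 0% = growth equal to vehicle treated cultures.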 As to conditions: S. cerevisiae cln2 rad14 strain, hits give high values. The gist of the method:
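Test compounds were added to cln2 rad14 yeast cultures; inhibition of growth was then determined by comparison with vehicle treatment.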

The nature of assay [5]: NCI Yeast Anticancer Drug Screen. Data for the bub3 strain (AID 167). As to conditions: S. cerevisiae bub3 mutant strain, hits give high values. The gist of the method:
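Screening used yeast with an engineered genetic alteration affecting cell cycle control. Compound-exposed cultures were compared with vehicle cultures, and reduced growth was taken as inhibition.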

Assay [6] is described as follows: NCI Yeast Anticancer Drug Screen. Data for the mlh1 rad18 strain (AID 175). As to conditions: S. cerevisiae mlh1 rad18 strain growth inhibition, hits give high values. The gist of the method: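 Inhibition values reflect reduced growth of mutant yeast versus vehicle-treated controls following compound exposure; the mutations affect DNA damage repair.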
Setting [7] is: at 5.0 µM (retest, dose inferred, filed as 0.5).
The mark [8] stands for this setting: at 50.0 µM (retest, dose inferred, filed as 5.0).

In the case of `Cc1ccc(N=P(c2ccccc2)(c2ccccc2)c2ccccc2)cc1.[Br][Hg][Br]`, the growth inhibition in assay [1] (setting [7]) is 99% (active); in assay [1] (setting [8]) it was 99% (active); in assay [1] (at 50.0 µM), 98.8% (active); in assay [2] (setting [7]), 100% (active); in assay [2] (setting [8]) it was 100% (active); in assay [2] (at 50.0 µM), 97.6% (active). For the same compound, the growth inhibition in assay [3] (setting [7]) was 99% (active); in assay [3] (setting [8]), 99% (active); in assay [3] (at 50.0 µM), 98% (active); in assay [4] (setting [7]), 99% (active); in assay [4] (setting [8]), 99% (active); in assay [4] (at 50.0 µM), 98.3% (active). Moreover, the growth inhibition was 98% (active) in assay [5] (setting [7]); 99% (active) in assay [5] (setting [8]); 98.8% (active) in assay [5] (at 50.0 µM); 99% (active) in assay [6] (setting [7]); 99% (active) in assay [6] (setting [8]); 97.1% (active) in assay [6] (at 50.0 µM).

Take `COc1cc(/C=C/c2ccc(OC)c(O)c2)cc(OC)c1`: the growth inhibition in assay [1] (setting [7]) is 0%; in assay [1] (setting [8]) it was 96% (active); in assay [1] (at 50.0 µM), 98.3% (active); in assay [2] (setting [7]), -4%; in assay [2] (setting [8]), 98% (active); in assay [2] (at 50.0 µM), 99.2% (active). The growth inhibition in assay [3] (setting [7]) was 5%; in assay [3] (setting [8]), 98% (active); in assay [3] (at 50.0 µM), 98.9% (active); in assay [4] (setting [7]) it was -14%; in assay [4] (setting [8]), 97% (active); in assay [4] (at 50.0 µM), 98.2% (active). In addition, the growth inhibition in assay [5] (setting [7]) is -4%; in assay [5] (setting [8]) it was 98% (active); in assay [5] (at 50.0 µM) it was 98.2% (active); in assay [6] (setting [7]), -3%; in assay [6] (setting [8]), 97% (active); in assay [6] (at 50.0 µM), 98.9% (active).

For the compound `S=P(Nc1ccc(Cl)cc1)(Nc1ccc(Cl)cc1)c1ccccc1`, the growth inhibition in assay [1] (setting [7]) is 45%; in assay [1] (setting [8]), 90% (active); in assay [1] (at 50.0 µM), 97.8% (active); in assay [2] (setting [7]), 20%; in assay [2] (setting [8]), 33%; in assay [2] (at 50.0 µM), 99.2% (active). In addition, the growth inhibition was 18% in assay [3] (setting [7]); 65% in assay [3] (setting [8]); 97.1% (active) in assay [3] (at 50.0 µM); 37% in assay [4] (setting [7]); 89% (active) in assay [4] (setting [8]); 95.6% (active) in assay [4] (at 50.0 µM). For the same compound, the growth inhibition in assay [5] (setting [7]) was 38%; in assay [5] (setting [8]), 86% (active); in assay [5] (at 50.0 µM), 99.1% (active); in assay [6] (setting [7]), 53%; in assay [6] (setting [8]), 95% (active); in assay [6] (at 50.0 µM) it was 99% (active).

With `C[CH2][Sn]([CH2]C)[O][Sn]([Cl])([CH2]C)[CH2]C`, the growth inhibition is 51% in assay [1] (setting [7]); 96% (active) in assay [1] (setting [8]); 87.9% (active) in assay [1] (at 50.0 µM); 35% in assay [2] (setting [7]); 97% (active) in assay [2] (setting [8]); 88.3% (active) in assay [2] (at 50.0 µM). Besides, the growth inhibition was 37% in assay [3] (setting [7]); 97% (active) in assay [3] (setting [8]); 87.5% (active) in assay [3] (at 50.0 µM); 19% in assay [4] (setting [7]); 91% (active) in assay [4] (setting [8]); 84% (active) in assay [4] (at 50.0 µM). Further, the growth inhibition in assay [5] (setting [7]) was 39%; in assay [5] (setting [8]), 96% (active); in assay [5] (at 50.0 µM) it was 83.3% (active); in assay [6] (setting [7]) it was 75% (active); in assay [6] (setting [8]), 97% (active); in assay [6] (at 50.0 µM) it was 86.7% (active).

In the case of `CC(=O)NC1C(O[C@H]2CC[C@@]3(C)C(CC[C@]4(C)C3CC=C3C5CC(C)(C)CC[C@]5(C(=O)O)CCC34C)C2(C)C)OC(CO)C(O)C1O` (some centres not stated), the growth inhibition was 42% in assay [1] (setting [7]); 98% (active) in assay [1] (setting [8]); 91% (active) in assay [1] (at 50.0 µM); 69% in assay [2] (setting [7]); 99% (active) in assay [2] (setting [8]); 92.8% (active) in assay [2] (at 50.0 µM). Besides, the growth inhibition in assay [3] (setting [7]) was 44%; in assay [3] (setting [8]), 99% (active); in assay [3] (at 50.0 µM), 90.2% (active); in assay [4] (setting [7]), 74% (active); in assay [4] (setting [8]), 99% (active); in assay [4] (at 50.0 µM), 91% (active). Moreover, the growth inhibition was 77% (active) in assay [5] (setting [7]); 98% (active) in assay [5] (setting [8]); 91.2% (active) in assay [5] (at 50.0 µM); 48% in assay [6] (setting [7]); 99% (active) in assay [6] (setting [8]); 90% (active) in assay [6] (at 50.0 µM).

In the case of `COC(C)(C)[CH]([Hg][Cl])n1ccccc1=O` (configuration not stated), the growth inhibition in assay [1] (setting [7]) was 99% (active); in assay [1] (setting [8]) it was 99% (active); in assay [1] (at 50.0 µM), 99.3% (active); in assay [2] (setting [7]), 99% (active); in assay [2] (setting [8]), 100% (active); in assay [2] (at 50.0 µM), 99.4% (active). For the same compound, the growth inhibition was 99% (active) in assay [3] (setting [7]); 99% (active) in assay [3] (setting [8]); 99.3% (active) in assay [3] (at 50.0 µM); 98% (active) in assay [4] (setting [7]); 99% (active) in assay [4] (setting [8]); 99.2% (active) in assay [4] (at 50.0 µM). Moreover, the growth inhibition in assay [5] (setting [7]) is 99% (active); in assay [5] (setting [8]) it was 99% (active); in assay [5] (at 50.0 µM), 99.1% (active); in assay [6] (setting [7]), 98% (active); in assay [6] (setting [8]), 98% (active); in assay [6] (at 50.0 µM), 99.3% (active).

As to `C[AsH](C)CC[AsH](C)C.C[AsH](C)CC[AsH](C)C.C[AsH](C)CC[AsH](C)C.[Ni]`, the growth inhibition in assay [1] (setting [7]) is 79% (active); in assay [1] (setting [8]), 98% (active); in assay [1] (at 50.0 µM) it was 96.9% (active); in assay [2] (setting [7]), 51%; in assay [2] (setting [8]), 99% (active); in assay [2] (at 50.0 µM), 95% (active). Further, the growth inhibition is 93% (active) in assay [3] (setting [7]); 99% (active) in assay [3] (setting [8]); 96.7% (active) in assay [3] (at 50.0 µM); 74% (active) in assay [4] (setting [7]); 97% (active) in assay [4] (setting [8]); 93.5% (active) in assay [4] (at 50.0 µM). Moreover, the growth inhibition in assay [5] (setting [7]) is 68%; in assay [5] (setting [8]), 99% (active); in assay [5] (at 50.0 µM), 96.5% (active); in assay [6] (setting [7]), 56%; in assay [6] (setting [8]) it was 99% (active); in assay [6] (at 50.0 µM), 96.5% (active).

Regarding `CCOC(=O)NP(=O)(NNc1ccccc1)NNc1ccccc1`, the growth inhibition is 79% (active) in assay [1] (setting [7]); 98% (active) in assay [1] (setting [8]); 100% (active) in assay [1] (at 50.0 µM); 82% (active) in assay [2] (setting [7]); 96% (active) in assay [2] (setting [8]); 98.8% (active) in assay [2] (at 50.0 µM). The growth inhibition in assay [3] (setting [7]) is 92% (active); in assay [3] (setting [8]) it was 98% (active); in assay [3] (at 50.0 µM), 98.8% (active); in assay [4] (setting [7]) it was 84% (active); in assay [4] (setting [8]) it was 99% (active); in assay [4] (at 50.0 µM), 98.2% (active). Further, the growth inhibition is 93% (active) in assay [5] (setting [7]); 98% (active) in assay [5] (setting [8]); 98.8% (active) in assay [5] (at 50.0 µM); 92% (active) in assay [6] (setting [7]); 98% (active) in assay [6] (setting [8]); 98.2% (active) in assay [6] (at 50.0 µM).

On to `CC(=O)c1cc2c(cc1O)C(C)(C)CCC2(C)C`, for which the growth inhibition in assay [1] (setting [7]) is 3%; in assay [1] (setting [8]) it was 3%; in assay [1] (at 50.0 µM), 97.8% (active); in assay [2] (setting [7]) it was 1%; in assay [2] (setting [8]), 0%; in assay [2] (at 50.0 µM) it was 98.7% (active). Further, the growth inhibition was 2% in assay [3] (setting [7]); 1% in assay [3] (setting [8]); 47.7% in assay [3] (at 50.0 µM); 0% in assay [4] (setting [7]); 0% in assay [4] (setting [8]); 95.6% (active) in assay [4] (at 50.0 µM). Also, the growth inhibition in assay [5] (setting [7]) is 3%; in assay [5] (setting [8]), 7%; in assay [5] (at 50.0 µM), 95% (active); in assay [6] (setting [7]) it was -2%; in assay [6] (setting [8]) it was -5%; in assay [6] (at 50.0 µM), 98.8% (active).

Source of the values: PubChem BioAssay (NCI).
